In PubChem BioAssay (NCATS):
Results filed as inconclusive are left out. Activity calls are given as the source filed them. Calls follow the shape of the dose curve; as a rule, active = well fitted curve in the direction sought with a large enough effect; inconclusive = small, poorly fitted or top-dose-only effect, or another doubt; inactive = no such curve, though single readings can be large; an effect the other way counts as inactive or inconclusive.

Assays:
CRL-7250 = normal cell line; assay: Cytotoxic Profiling of Annotated Libraries Using Quantitative High-Throughput Screening (AID 1296008); conditions: Five cell lines viability, CellTiter-Glo ATP luminescence, 48-72 h; max response: stronger effect = lower value; also: nearly all actives have a fitted effect of over 60% in size; as to max response: % is scaled to controls: 0 for no effect and ±100 for the full control effect
Outline: (§1)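 Cells exposed to compounds for 48 or 72 hr at 37 degrees Celsius. Viability read as ATP-coupled luminescence with CellTiter-Glo after 10 min at room temperature.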

HEK293 = assay: as above; conditions: Five cell lines viability, CellTiter-Glo ATP luminescence, 48-72 h; max response: stronger effect = lower value
Outline: as §1

HaCat [1] = assay: as above; conditions: Five cell lines viability, CellTiter-Glo ATP luminescence, 48-72 h; max response: stronger effect = lower value
Outline: as §1

KB-3-1 = assay: as above; conditions: Five cell lines viability, CellTiter-Glo ATP luminescence, 48-72 h; max response: stronger effect = lower value
Outline: as §1

NIH3T3 = assay: as above; conditions: Five cell lines viability, CellTiter-Glo ATP luminescence, 48-72 h; max response: stronger effect = lower value
Outline: as §1

HACAT [2] = assay: qHTS assay to identify novel small-molecules to repurpose for Merkel cell carcinoma treatment (AID 1296009); conditions: MCC and control cell lines, CellTiter-Glo viability, 72 h; at 44.8 µM (top of the series) unless noted; also: nearly all actives have a fitted effect of over 60% in size
Outline: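 CellTiter-Glo luminescence after 72 hr compound exposure at 37 degree celsius gave cell viability. Libraries NPC and MIPE were run as 8- and 11-point dose responses; RLUs normalized to DMSO (negative) and no-cell (cytotoxicity) controls.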

C33A = assay: Primary qHTS to identify gynecologic anti-cancer compounds using libraries of approved drugs and bioactive compounds (AID 1345084); conditions: Gynecologic cancer cell panel viability, ATPlite luminescence, 48 h; series mostly up to 57.5 µM; also: % is scaled to controls: 0 for no effect and ±100 for the full control effect; nearly all actives have a fitted effect of over 55% in size
Outline: (§2)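 Cell viability after 48 h drug treatment, ATPlite luminescence readout; five doses.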

CAOV3 = assay: as above; conditions: Gynecologic cancer cell panel viability, ATPlite luminescence, 48 h; series mostly up to 57.5 µM
Outline: as §2

CASKI = assay: as above; conditions: Gynecologic cancer cell panel viability, ATPlite luminescence, 48 h; series mostly up to 57.5 µM
Outline: as §2

Es-2 = assay: as above; conditions: Gynecologic cancer cell panel viability, ATPlite luminescence, 48 h; series mostly up to 57.5 µM
Outline: as §2

HeLa = assay: as above; conditions: Gynecologic cancer cell panel viability, ATPlite luminescence, 48 h; series mostly up to 57.5 µM
Outline: as §2

Hek293T = assay: as above; conditions: Gynecologic cancer cell panel viability, ATPlite luminescence, 48 h, control line for the selectivity index; series mostly up to 57.5 µM
Outline: as §2

JEG-3 = assay: as above; conditions: Gynecologic cancer cell panel viability, ATPlite luminescence, 48 h; series mostly up to 57.5 µM
Outline: as §2

COc1c(C)c(OCC=C(C)C)cc2c1CNC2=O
inactive: max response (CRL-7250) -2.67% | max response (HEK293) -5.13% | outcome (HaCat [1]) | max response (KB-3-1) -3.05% | max response (NIH3T3) -2.21% | outcome (HACAT [2]) | Potency (C33A) | Potency (CAOV3) | outcome (CASKI) | Potency (Es-2) | Potency (HeLa) | Potency (Hek293T) | Potency (JEG-3)

COc1ccnc(CCc2nc3ncccc3[nH]2)c1
inactive: max response (CRL-7250) -4.02% | max response (HEK293) -80.6% | outcome (HaCat [1]) | outcome (KB-3-1) | max response (NIH3T3) 3.19% | outcome (HACAT [2]) | Potency (C33A) | Potency (CAOV3) | outcome (CASKI) | Potency (Es-2) | Potency (HeLa) | Potency (Hek293T) | Potency (JEG-3)

C/C=C1/C[N+](C)([O-])C2Cc3c([nH]c4ccccc34)C(=O)CC1C2C(=O)OC (centres undefined)
inactive: max response (CRL-7250) -5.18% | max response (HEK293) -0.509% | outcome (HaCat [1]) | max response (KB-3-1) 8.09% | max response (NIH3T3) -1.66% | outcome (HACAT [2]) | Potency (C33A) | Potency (CAOV3) | outcome (CASKI) | Potency (Es-2) | Potency (HeLa) | Potency (Hek293T) | Potency (JEG-3)

COC(O)(CC(C)C)C1Oc2cc(C)[nH]c(=O)c2O1 (centres undefined)
inactive: outcome (CRL-7250) | max response (HEK293) 0.893% | outcome (HaCat [1]) | max response (KB-3-1) 6.46% | max response (NIH3T3) 3.8% | outcome (HACAT [2]) | Potency (C33A) | Potency (CAOV3) | outcome (CASKI) | Potency (Es-2) | Potency (HeLa) | Potency (Hek293T) | Potency (JEG-3)

On1ncc(C2CCNCC2)c1-c1cccc(-c2ccccc2)c1
inactive: outcome (CRL-7250) | max response (HEK293) -1.77% | outcome (HaCat [1]) | max response (KB-3-1) 8.99% | max response (NIH3T3) 1.04% | outcome (HACAT [2]) | Potency (C33A) | Potency (CAOV3) | outcome (CASKI) | Potency (Es-2) | Potency (HeLa) | Potency (Hek293T) | Potency (JEG-3)

CCC(C)C(C(=O)O)N1Cc2c(OCC=C(C)C)c(C)c(OC)c(C(=O)O)c2C1=O (centres undefined)
inactive: max response (CRL-7250) 0.564% | max response (HEK293) -3.21% | outcome (HaCat [1]) | outcome (KB-3-1) | max response (NIH3T3) -10.1% | outcome (HACAT [2]) inactive [at 17.4 µM] | Potency (C33A) | Potency (CAOV3) | outcome (CASKI) | Potency (Es-2) | Potency (HeLa) | Potency (Hek293T) | Potency (JEG-3)

Nc1ncnc2c1c(COc1cccc(Cl)c1)nn2C1CCOCC1
inactive: max response (CRL-7250) -3.67% | max response (HEK293) -4.69% | outcome (HaCat [1]) | outcome (KB-3-1) | outcome (NIH3T3) | outcome (HACAT [2]) | Potency (C33A) | Potency (CAOV3) | outcome (CASKI) | Potency (Es-2) | Potency (HeLa) | Potency (Hek293T) | Potency (JEG-3)

COc1cc(C(O)C2COC(c3ccc(OC4OC(CO)C(O)C(O)C4O)c(OC)c3)C2CO)ccc1O (centres undefined)
inactive: max response (CRL-7250) -6.83% | max response (HEK293) -1.12% | outcome (HaCat [1]) | max response (KB-3-1) 8.83% | max response (NIH3T3) -19.8% | outcome (HACAT [2]) inactive [at 17.4 µM] | Potency (C33A) | Potency (CAOV3) | outcome (CASKI) | Potency (Es-2) | Potency (HeLa) | Potency (Hek293T) | Potency (JEG-3)

C[C@H]1CC(=O)C2=C(C1)C(O)C(O)[C@@]1(O)[C@H]2C(=O)c2cccc(O)c2[C@@H]1O (some centres undefined)
inactive: max response (CRL-7250) -10.1% | max response (HEK293) 3.36% | outcome (HaCat [1]) | outcome (KB-3-1) | max response (NIH3T3) 3.59% | outcome (HACAT [2]) | Potency (C33A) | Potency (CAOV3) | outcome (CASKI) | Potency (Es-2) | Potency (HeLa) | Potency (Hek293T) | Potency (JEG-3)

CC(=O)OCC1OC(OC2COC(OC3COC(OC4C(OC5C(CO)OC(OC6CCC7(C)C(CCC8(C)C7CC=C7C9CC(C)(C)CCC9(C(=O)OC9OC(CO)C(O)C(O)C9OC9OCC(OC%10OCC(O)(CO)C%10O)C(O)C9O)C(O)CC78C)C6(C)C)C(O)C5O)OCC(O)C4O)C(O)C3O)C(O)C2O)C(OC(=O)/C=C/c2ccccc2)C(O)C1OC(C)=O (centres undefined)
inactive: max response (CRL-7250) 2.77% | max response (HEK293) -18.2% | outcome (HaCat [1]) | max response (KB-3-1) 4.45% | max response (NIH3T3) -0.042% | outcome (HACAT [2]) inactive [at 4.96 µM] | activity change, negative = cytotoxicity (C33A) 6.07% [at 6.55 µM] | activity change, negative = cytotoxicity (CAOV3) -0.975% [at 6.55 µM] | activity change, negative = cytotoxicity (CASKI) 5.64% [at 6.55 µM] | activity change, negative = cytotoxicity (Es-2) -4.41% [at 6.55 µM] | activity change, negative = cytotoxicity (HeLa) 6.46% [at 6.55 µM] | activity change, negative = cytotoxicity (Hek293T) 3.2% [at 6.55 µM] | activity change, negative = cytotoxicity (JEG-3) -2.72% [at 6.55 µM]

C=C1CCC2[C@](C)(CO)CCC[C@@]2(C)[C@@H]1CCC1=CCOC1=O (some centres undefined)
inactive: max response (CRL-7250) -10.5% | max response (HEK293) -0.138% | outcome (HaCat [1]) | max response (KB-3-1) 5.6% | max response (NIH3T3) -5.66% | outcome (HACAT [2]) | Potency (C33A) | Potency (CAOV3) | outcome (CASKI) | Potency (Es-2) | Potency (HeLa) | Potency (Hek293T) | Potency (JEG-3)

COc1ccc(C(=O)CC(=O)O)c2c1C=CC(C)(C)O2
inactive: outcome (CRL-7250) | max response (HEK293) -7.49% | outcome (HaCat [1]) | max response (KB-3-1) 7.77% | max response (NIH3T3) -1.38% | outcome (HACAT [2]) | Potency (C33A) | Potency (CAOV3) | outcome (CASKI) | Potency (Es-2) | Potency (HeLa) | Potency (Hek293T) | Potency (JEG-3)

NC(=O)[C@H](Cc1ccccc1)NC(=O)[C@H](CCCN=C(N)N)NC(=O)C12CC3CC(CC(C3)C1)C2
inactive: max response (CRL-7250) -2.98% | max response (HEK293) -11.4% | outcome (HaCat [1]) | outcome (KB-3-1) | outcome (NIH3T3) | outcome (HACAT [2]) inactive [at 9.27 µM] | activity change, negative = cytotoxicity (C33A) 15.1% [at 11.6 µM] | activity change, negative = cytotoxicity (CAOV3) 15.6% [at 11.6 µM] | activity change, negative = cytotoxicity (CASKI) 5.13% [at 11.6 µM] | activity change, negative = cytotoxicity (Es-2) 7.15% [at 11.6 µM] | activity change, negative = cytotoxicity (HeLa) 9.3% [at 11.6 µM] | activity change, negative = cytotoxicity (Hek293T) 9.9% [at 11.6 µM] | activity change, negative = cytotoxicity (JEG-3) 17.3% [at 11.6 µM]
